Test results from PubChem BioAssay (EPA / NIEHS).
“And” between values parts separate entries of the source, which are not always exact repeats. Equal values may be shown once. Where a structure was tested more than once in an assay, its records may differ in their call. The source made the active and inactive calls. The calls were made as follows: active = hit-call score of the fitted dose curve at least 0.9, where 1 is the maximum; inactive = score below 0.9.

Assay: ATG_EGR_CIS: Attagene CIS-FACTORIAL HepG2 Assay for human Early Growth Response 1 (EGR1) (AID 2282938)
Settings: HepG2 Attagene CIS-FACTORIAL EGR reporter mRNA; actives raise or lower the signal
Experimental: ATG_CIS is a cell-based, multiplexed-readout assay that uses HepG2, a human liver cell line, with measurements taken at 24 hours after chemical dosing in a 24-well plate.ATG_EGR_CIS is one of 52 assay component(s) measured or calculated from the ATG_CIS assay. It is designed to make measurements of mRNA induction, a form of inducible reporter, as detected with fluorescence intensity signals by Reverse transcription polymerase chain reaction (RT-PCR) and Capillary electrophoresis technology.Data from the assay component ATG_EGR_CIS was analyzed into 1 assay endpoint. This assay endpoint, ATG_EGR_CIS, was analyzed with bidirectional fitting relative to DMSO as the negative control and baseline of activity. Using a type of inducible reporter, measures of mRNA for gain or loss-of-signal activity can be used to understand the reporter gene at the transcription factor-level as they relate to the gene EGR1. Furthermore, this assay endpoint can be referred to as a primary readout, because this assay has produced multiple assay endpoints where this one serves a reporter gene function. To generalize the intended target to other relatable targets, this assay endpoint is annotated to the dna binding intended target family, where the subfamily is zinc finger.
Human liver HepG2 cells are transiently transfected with multiple reporter transcription units (MRTUs) in 6-well plates using FuGene 6 reagent (Roche; 3 ml FuGene/1 mg DNA). The MRTU constructs are regulated by a cis-regulating element (promoter). […] A major difference between the CIS and TRANS system is that in CIS activities of endogenous TFs are measured, whereas the TRANS assay evaluates changes in activities of exogenous, chimeric NR-Gal4 proteins. […] At the end of 24 hour incubation, total RNA was isolated using TriZol reagent (Invitrogen). The isolated RNA is then reverse-transcribed using oligo(dT) primer and Mo-MLV reverse transcriptase (Invitrogen) with DNAse I (Ambion) treatment for 30 min. The one-tenth of the produced cDNA was amplified by PCR using Taq DNA polymerase (Invitrogen) and two reporter sequence-specific primers. The PCR products were fluorescently labeled by primer extension with 6-arboxyfluorescein (6-FAM) 5'-labeled reporter sequence-specific primer (2 min at 95 C, 20 s at 68 C and 10 min at 72 C) and these products were digested with 5U of HpaI (New England Biolabs) for 2h at 37 C. The fragments were purified using Qiaquick PCR columns (Qiagen), analyzed on an ABI 3130xL genetic analyzer (Applied Biosystems) with peak positions identified by using a set of X-rhodamine (ROX)-labeled MapMarker1000 molecular weight standards (BioVentures). The raw capillary electrophoresis data was processed using Attagraph software (Attagene).

Compound	outcome	AC50
O=C1O[C@H]([C@@H](O)CO)C(O)=C1O	inactive	
CCN(Cc1cccnc1)C(=O)c1cccc(Cl)c1[C@]1(C)C(=O)N(Cc2ccc(OC)cc2OC)c2ccc(Cl)cc21		3.83 µM (active)
O=C=NCCCCCCN=C=O	inactive	
CCCCOC(=O)c1ccc(O)cc1	inactive	97.1 µM (active)
CC1=CC(=O)/C(=C(/C)O)C(=O)O1	inactive	
CC(=O)N1CCN(c2ccc(OC[C@H]3CO[C@](Cn4ccnc4)(c4ccc(Cl)cc4Cl)O3)cc2)CC1		11.6 µM (active)
CC/C(=C(/CC)c1ccc(O)cc1)c1ccc(O)cc1	inactive	
CC[C@H](NC(=O)c1cc(F)ccc1NS(=O)(=O)c1cccc2cccnc12)c1ccccc1	inactive	
c1ccc2n[nH]nc2c1	inactive	
O=C(O)c1ccccc1-n1cc(C(=O)O)c(=O)c2cc(Nc3c(F)cc(F)cc3Cl)c(Cl)cc21	inactive	
O=C(Nc1ccc(Cl)cc1)Nc1ccc(Cl)c(Cl)c1	inactive	
Cc1occc1C(=O)Nc1ccc(C(=O)N2CCC(F)(F)/C(=C\C(=O)N3CCC(N4CCCCC4)CC3)c3ccccc32)cc1		34.5 µM (active)
OC12N=C(c3ccccc3)SC1Cc1cc(Cl)ccc12 (stereo not given)	inactive	
Clc1cc(Cl)c2c(c1)N=C1CCCCCN1C2	inactive	
O=c1[nH]sc2ccccc12	inactive	
CCCCCCCCOc1ccc(C(=O)c2ccccc2)c(O)c1	inactive	
Cc1cccc2ccccc12	inactive	
CCCCCCCCCCCC[N+](C)(C)C	inactive	
CCOC(=O)O[C@H](C)OC(=O)c1ccc2c(c1)cc(C(=O)NC1CCN(C(C)C)CC1)n2Cc1cc(-c2ccc(Cl)s2)on1	inactive	

Compound	outcome	AC50
O=C1CCC(C2CCCCC2)CC1	inactive	130 µM (active)
CN1C(=O)CC[C@H]1c1cccnc1	inactive	
c1ccc2ccccc2c1	inactive	
O=C(O)c1ccccc1C(=O)OCc1ccccc1	inactive	
CC(C)(C)c1csc(-c2cc3cc(OCc4ccccc4CC(=O)O)ccc3o2)n1		14.4 µM (active)
CC(O)CC(C)(C)O (stereo not given)	inactive	
c1ccc(C[n+]2cccc3ccccc32)cc1	inactive	
CCCCCCCCCCCO	inactive	
CCCCCc1ccc(N)cc1	inactive	
CC(C)(c1cc(Br)c(O)c(Br)c1)c1cc(Br)c(O)c(Br)c1		47.1 µM (active) and 37.6 µM (active)
CC[C@@H]1C[C@H](N(Cc2cc(C(F)(F)F)cc(C(F)(F)F)c2)C(C)=O)c2cc(C(F)(F)F)ccc2N1C(=O)OC(C)C	inactive	
C[C@]12CC[C@@H]3c4ccc(O)cc4CC[C@H]3[C@@H]1CC[C@H]2O	inactive	42 µM (active)
OCCO	inactive	
CC1(C)NC(=O)N(c2ccc([N+](=O)[O-])c(C(F)(F)F)c2)C1=O	inactive	
Clc1ccccc1C(c1ccccc1)(c1ccccc1)n1ccnc1		8.64 µM (active)
CCN(CC)C(=O)c1cc(S(=O)(=O)Cc2ccccc2)c(N2CCC(c3ccccc3)CC2)cc1N(CC)CCN(C)C	inactive	
CCO[Si](CCCNC(N)=O)(OCC)OCC	inactive	
CCCCCCCC[Si](OCC)(OCC)OCC	inactive	
